# PubChem BioAssay
# Assay: small-molecule binders of probe aInhba, primary screen, biochemical, small-molecule microarray, 635/667 nm fluorescence (AID 1148);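 further: score merges 667nm spot fluorescence with signal-to-noise for antibody binding to printed compounds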
# Conditions: higher = more signal
row,SMILES,composite z-score
1,COCCOC(=O)N1C(=O)[C@@]2(c3cc(C#CCC(C(=O)OC)C(=O)OC)ccc31)[C@H](C(N)=O)[C@H]1C(=O)O[C@H](c3ccccc3)[C@H](c3ccccc3)N1[C@@H]2c1ccc(O)cc1,-0.0405
2,COc1cc(OC)c(C(O)C2C=CC3C(=O)N(c4ccccc4)C(=O)C3N2Nc2ccc(C(C)C)cc2)cc1Br (stereo not given),0.136
3,C#CCN1[C@@H](Cc2ccccc2)C(=O)O[C@H](Cc2ccccc2)[C@@H]1/C=C/C1CC1,-0.0763
4,CN(C)CCCNC(=O)[C@@H]1c2ccccc2C(=O)N(Cc2ccccc2C(F)(F)F)[C@H]1c1ccc(CO)cc1,-0.16
5,COc1ccc([Si](C)(C)[C@H]2[C@H](CCO)O[C@@]3(C(=O)N(Cc4ccc(NC(=O)[C@H](C)O)cc4)c4ccccc43)[C@@H]2C)cc1,-0.0405
6,CCOC(=O)C[C@H]1[C@H](OC(=O)c2ccccc2-c2ccccc2)[C@@H](NC(=O)c2ccc3ccccc3c2)c2cc(OCCCO)ccc2N1C(=O)Cc1ccc(OC)cc1,-0.128
7,COCCCN1C(=O)[C@@]2(c3ccc([N+](=O)[O-])cc3)CC(=O)N(CC34CC5CC(CC(C5)C3)C4)[C@@H]2c2ccc(CO)cc21,-0.138
8,C=C1C(=O)C=C2CN(C(=O)c3ccccc3)[C@@](Cc3ccc(OC)cc3)(C(=O)OC)[C@@H]12,0.863
9,C=CCNC(=O)[C@H]1[C@@H]2C(=O)O[C@@H](c3ccccc3)[C@@H](c3ccccc3)N2[C@@H](c2ccc(OCCO)cc2)[C@]12C(=O)Nc1ccccc12,-0.244
10,COCCOC(=O)N1C(=O)[C@@]2(c3ccccc31)[C@H](c1ccc(O)cc1)N1[C@H](c3ccccc3)[C@H](c3ccccc3)OC(=O)[C@H]1[C@@H]2C(=O)N1CCCCCCC1,2.08
